Source: PubChem BioAssay (Johns Hopkins Ion Channel Center)
KCNQ2 block: rat KCNQ2 potassium channel inhibitors, primary screen, cell-based, CHO-K1, FluxOR thallium flux, B-score; Potassium voltage-gated channel subfamily KQT member 2 (Rattus norvegicus), O88943; 20 min; stronger effect = lower value; B-score at 10 µM; 310,000 compounds, 1.1% hits;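 active = fluorescence ratio B-score at most minus 3 library SDs, with starting brightness B-score within 2 library SDs, cut at about -5.5 in these data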
Target sequence (O88943 whole entry, looked up): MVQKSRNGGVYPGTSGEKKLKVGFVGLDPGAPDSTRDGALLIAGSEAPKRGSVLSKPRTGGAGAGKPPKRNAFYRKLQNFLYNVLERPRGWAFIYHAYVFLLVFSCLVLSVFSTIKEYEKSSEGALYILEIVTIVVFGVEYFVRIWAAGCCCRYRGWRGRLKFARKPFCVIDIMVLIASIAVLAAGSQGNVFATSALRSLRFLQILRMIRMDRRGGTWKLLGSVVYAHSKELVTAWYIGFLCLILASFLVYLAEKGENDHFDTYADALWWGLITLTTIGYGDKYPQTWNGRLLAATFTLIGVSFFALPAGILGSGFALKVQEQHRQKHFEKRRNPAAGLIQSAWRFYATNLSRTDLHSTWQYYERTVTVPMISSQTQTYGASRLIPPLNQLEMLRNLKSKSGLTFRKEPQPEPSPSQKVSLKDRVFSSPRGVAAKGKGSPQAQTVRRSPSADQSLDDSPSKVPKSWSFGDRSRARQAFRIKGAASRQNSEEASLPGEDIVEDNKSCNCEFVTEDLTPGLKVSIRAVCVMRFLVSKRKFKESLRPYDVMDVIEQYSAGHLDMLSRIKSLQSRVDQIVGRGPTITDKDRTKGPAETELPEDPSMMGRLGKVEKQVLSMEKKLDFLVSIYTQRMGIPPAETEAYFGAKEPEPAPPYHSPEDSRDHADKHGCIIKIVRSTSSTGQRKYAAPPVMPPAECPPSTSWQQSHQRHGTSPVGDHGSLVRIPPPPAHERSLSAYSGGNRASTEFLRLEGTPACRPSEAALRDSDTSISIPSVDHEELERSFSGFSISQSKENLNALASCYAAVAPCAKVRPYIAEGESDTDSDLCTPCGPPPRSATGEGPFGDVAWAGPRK
KCNQ2 pot: potentiators of rat KCNQ2 potassium channel | B-score at 10 µM | CHO-K1 KCNQ2, FluxOR thallium flux fluorescence; stronger effect = higher value | AID 2239, 2010 | 310,000 compounds, 0.54% hits | Potassium voltage-gated channel subfamily KQT member 2 (Rattus norvegicus), O88943;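 active = fluorescence ratio B-score at least 3 SD of library B-scores, with initial fluorescence B-score within 3 of them, cut at about 5.3 in these data; same plate scores as AID 2156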;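 also: B-score of peak minus minimum over baseline fluorescence ratio after K+ and Tl+ stimulus; positive B-score means potentiation of KCNQ2 with more thallium influx and brighter signal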
KCNQ2 block conf: rat KCNQ2 potassium channel inhibitors, confirmation, cell-based, thallium flux | shares compounds with KCNQ2 block | KCNQ2-expressing cells, inhibition; stronger effect = lower value | activity change, negative = inhibition, % at 10 µM | 1,000 compounds, 57% hits;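 also: 0% = vehicle wells and values are ratio percent relative to vehicle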
KCNQ1 spec: human KCNQ1 channel inhibition, counter-screen for KCNQ2 inhibitor project, cell-based, FluxOR thallium flux; shares compounds with KCNQ2 block; KCNQ1-expressing cells, FluxOR thallium flux fluorescence; stronger effect = lower value; activity change, negative = inhibition, % at 10 µM; 1,000 compounds, 15% hits; AID 493026, 2011;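 active = activity change at least 3 SD of negative controls below their mean in both duplicate wells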;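 also: CHO cells stably transfected with KCNQ1 and depolarized by potassium stimulus; peak minus minimum fluorescence over baseline after thallium addition; 0% = vehicle negative control and -100% = blank without thallium stimulus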
CHO Tl ctr: thallium flux change in parental CHO cells, counter-screen for KCNQ2 inhibitor project. shares compounds with KCNQ2 block. stronger effect = lower value. activity change, % at 10 µM. 1,000 compounds, 14% hits. AID 493029, 2011;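 also: 0% = vehicle negative controls with stimulus buffer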
KCNQ2 inh confirm: rat KCNQ2 channel inhibitors, confirmation, cell-based, automated patch clamp, single concentration. KCNQ2-expressing cells, automated patch clamp current. AID 588531, 2011. 550 compounds, 49% hits. shares compounds with KCNQ2 block. calls only at 10 µM
* marks the source's active call; other numbers are inactive results; i = inactive; . = no result given; + = active, no number. Only some compounds are listed: those with a hit (about 1.6% of all), similar ones and a draw of the others. Unless noted, no rule for the calls is given here.

SMILES	KCNQ2 block	KCNQ2 pot	KCNQ2 block conf	KCNQ1 spec	CHO Tl ctr	KCNQ2 inh confirm
O=C(Nc1cc(Cl)cc(Cl)c1)C(NCC1CCCO1)c1ccccc1 (centres undefined)	-7.8*	-7.8	i	i	i	.
CC(C)NC(C(=O)Nc1cc(Cl)cc(Cl)c1)c1ccccc1 (centres undefined)	-8.1*	-8.1	-36%*	i	i	i
O=C(COc1ccc(F)cc1)N1c2ccccc2CCc2ccccc21	i	.	.	.	.	.
N#Cc1nc(COc2cccc(Cl)c2)oc1N1CCN(c2ccccc2)CC1	i	.	.	.	.	.
O=[N+]([O-])c1cccc(/C=N\N2CCN(Cc3ccccc3Cl)CC2)c1	-7.3*	-7.3	i	i	i	.
Cc1ccccc1-c1nc(CS(=O)(=O)CC(=O)N2CCOCC2)c(C)o1	i	.	.	.	.	.
C=CCNC(=O)c1c2c(nc3ccccc13)-c1ccccc1CC2	-7.6*	-7.6	i	i	i	.
COc1ccc(CNC(=O)CCn2nc(C)c3c(C)n(-c4ccccc4)nc3c2=O)c(OC)c1	i	0.34	.	.	.	.
Cc1ccccc1-n1nc2c(c1NC(=O)c1ccco1)CS(=O)(=O)C2	i	0.64	.	.	.	.
COc1ccc(CN2CCC(=O)N([C@H](CO)Cc3ccccc3)CC2)cc1OC	i	.	.	.	.	.
CCOC(=O)c1c(-c2cccs2)csc1NC(C)=O	i	.	.	.	.	.
COc1ccc(S(=O)(=O)N2CCOCC2)cc1NC(=O)C1COc2ccccc2O1 (centres undefined)	i	.	.	.	.	.
CCCC(C)C(=O)Nc1ncc(S(=O)(=O)c2ccc([N+](=O)[O-])cc2)s1 (centres undefined)	i	0.23	.	.	.	.
COc1ccc(NC(=O)c2cc(C)nc3ccccc23)c(OC)c1	i	.	.	.	.	.
O=C(Oc1ccc(C(=S)N2CCOCC2)cc1Br)c1ccccc1F	i	.	.	.	.	.
C[C@@H](CN1C2=NC[C@H](Cc3ccc(O)cc3)N2C[C@H]1Cc1ccc(O)cc1)NC(=O)CCC1CCCCC1	i	.	.	.	.	.
COCCNC(=O)Cn1cnc2sc(C)c(S(=O)(=O)N3CCC(C)CC3)c2c1=O	i	.	.	.	.	.
COc1ccc(Br)cc1CN(C)C(=O)c1ccccc1OCc1c(C)noc1C	-8.6*	-8.6	i	i	i	.
O=C(O)c1ccc(NC(=S)N2CCCCC2)cc1	i	0.58	.	.	.	.
COc1ccc(-c2cc(C(=O)NCC(c3ccccc3)N(C)C)c3ccccc3n2)cc1OC (centres undefined)	i	.	.	.	.	.
Cc1ccc(C)c(OCc2cc(C(=O)N3C[C@@H](C)O[C@@H](C)C3)no2)c1	i	1.4	.	.	.	.
O=C(COc1ccc(Cl)cc1Cl)NCCCCc1ccccc1	-7.8*	-7.8	i	i	i	.
COc1ccc(C2SCC(=O)N2CC23CC4CC(CC(C4)C2)C3)cc1 (centres undefined)	-6.9*	-6.9	-33%*	i	i	i
O=C(CN1C(=O)NC2(CCCC2)C1=O)N1CCN(Cc2ccccc2)CC1	i	1.1	.	.	.	.
CCN(CC)S(=O)(=O)c1ccc(N2CCOCC2)c(NC(=O)c2ccccc2)c1	i	.	.	.	.	.
SMILES	KCNQ2 block	KCNQ2 pot	KCNQ2 block conf	KCNQ1 spec	CHO Tl ctr	KCNQ2 inh confirm
O=C(Nc1cc(C(F)(F)F)ccc1N1CCCC1)C1=COCCO1	i	.	.	.	.	.
N#Cc1nc(COc2ccc(Cl)cc2)oc1N1CCN(Cc2ccccc2)CC1	-6.9*	-6.9	-24%*	i	i	i
COc1cccc(C(=O)N2c3cc(C)ccc3OCC2C(C)(C)C)c1 (centres undefined)	i	.	.	.	.	.
CCN(CC(=O)NCc1ccc(Cl)cc1)C(=O)c1oc2ccccc2c1C	-7*	-7	-19%*	i	i	+
COC(=O)c1cnc(N2CCCN(S(=O)(=O)c3ccc(C(F)(F)F)cc3)CC2)nc1C(F)(F)F	i	.	.	.	.	.
CCCCCOC(=O)CC(C(=O)OCCCCC)N1CCCCC1 (centres undefined)	-9.2*	-9.2	-34%*	-32%*	-30%*	i
